From PubChem BioAssay
Most compounds without a hit are left out; they make up all but 1.6% or so of the library.
RAD54 inh: inhibitors of human RAD54 branch migration, primary screen, biochemical, fluorescence, single point. RAD54 Holliday junction branch migration, FAM/BHQ fluorescence. 0.14% of 360,000 active. DNA repair and recombination protein RAD54-like (Homo sapiens), Q92698. inhibition, % at 10.4 µM;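 active = mean normalized replicate activity at least 40 and at least half of replicates scoring 40 or more; inconclusive = only one of the two criteria met; inactive = mean below 40 and under half of replicates reaching 40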;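 note: inhibitors cause a drop in the FAM fluorescence signal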
Target sequence (Q92698 whole entry, looked up): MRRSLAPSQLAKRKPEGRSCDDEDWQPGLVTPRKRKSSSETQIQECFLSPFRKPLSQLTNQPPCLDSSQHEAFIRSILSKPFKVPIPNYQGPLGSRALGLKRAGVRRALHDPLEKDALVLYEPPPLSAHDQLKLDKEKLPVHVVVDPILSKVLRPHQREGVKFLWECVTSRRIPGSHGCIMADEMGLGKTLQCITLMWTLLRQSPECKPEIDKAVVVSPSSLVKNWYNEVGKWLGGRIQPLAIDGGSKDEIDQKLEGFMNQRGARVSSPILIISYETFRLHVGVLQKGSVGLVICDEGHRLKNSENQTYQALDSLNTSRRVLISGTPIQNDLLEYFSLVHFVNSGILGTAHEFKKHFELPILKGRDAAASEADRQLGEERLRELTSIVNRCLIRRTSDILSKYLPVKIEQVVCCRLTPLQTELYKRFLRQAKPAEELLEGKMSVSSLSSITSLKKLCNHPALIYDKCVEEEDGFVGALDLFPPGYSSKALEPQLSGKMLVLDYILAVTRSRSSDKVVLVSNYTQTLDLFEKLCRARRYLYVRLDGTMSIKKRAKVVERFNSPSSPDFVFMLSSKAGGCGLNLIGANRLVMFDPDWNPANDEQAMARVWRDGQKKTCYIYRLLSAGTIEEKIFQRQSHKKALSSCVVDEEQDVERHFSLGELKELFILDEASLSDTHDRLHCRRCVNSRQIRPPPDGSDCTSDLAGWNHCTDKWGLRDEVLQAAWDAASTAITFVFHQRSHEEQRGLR
Myeloid diff 2: induction of myeloid progenitor differentiation, primary screen, cell-based, flow cytometry, MLPCN library; ER-HoxA9 myeloid progenitors, lysozyme-GFP differentiation; 1% of 360,000 active; calls only at 10 µM;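 active = normalized GFP-positive differentiation at or above the plate's own cutoff, the solvent-only control mean plus 3 SD; inconclusive = no clear call, values can overlap the other calls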;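 note: cells exposed to compound for four days before flow analysis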
ABCB6 inh 2: ABCB6 transporter inhibitors, primary screen, K562-ABCB6 cells, flow cytometry, MLPCN library; 0.19% of 360,000 active; fluorescence ratio to DMSO, % at 10 µM; K562-ABCB6 porphyrin accumulation, 1 h; active compounds read low;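 active = fluorescence ratio to DMSO below 75%, the collection mean minus 3 SD; inconclusive = too few cells collected in the well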;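 note: signal is porphyrin accumulated inside mitochondria; lower ratio means ABCB6 inhibition with less porphyrin fluorescence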
N-glyco inh: increase of ERlucT glycosylation luciferase signal, primary screen, N-linked glycosylation inhibitor project, D54 ERlucT cells, luminescence, set 2. D54 ERlucT glycosylation luciferase reporter, 24 h; percent of 100 nM tunicamycin response. 0.23% of 360,000 active. reporter increase, % at 12.5 µM. AID 588692, 2011;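 active = mean luciferase reporter signal, scaled so untreated is 0 and the glycosylation-blocking control 100, at or above a set limit in every replicate; inconclusive = mean reaches the limit but not every replicate does; inactive = mean below the limit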;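 note: luciferase carries N-glycosylation sites so blocking glycosylation raises the light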
Vif imaging: HIV Vif self-association inhibitors, primary screen, imaging, HEK293T, single point; HEK293T cells, Vif self-association by quenched fluorescence, 24 h; inhibition, % at 7.49 µM; 0.35% of 340,000 active; AID 602346, 2012; in the data active = inhibition above about 50%, passing the limit was not always enough; inconclusive = no clear call, values can overlap the other calls; inactive = below about 31%
Large screens that a line does not name were inactive; ! = not confirmed by another sample.

CC(C)CC#Cc1ccc2c(c1)O[C@@H](CN(C)C(=O)c1cnccn1)[C@@H](C)CN([C@H](C)CO)S2(=O)=O	none (no result: Myeloid diff 2, ABCB6 inh 2, N-glyco inh, Vif imaging)
Cn1nc(-c2ccc(Cl)cc2)c2cc(C(=O)NC3CC3)sc21	none
COc1ccc(C(=O)NCCN(C)C)c2nc3ccccc3cc12	N-glyco inh 54 (no result: RAD54 inh, Myeloid diff 2)
OCCCCCN=c1cc(-c2ccccc2)oc2ccc(Cl)cc12	N-glyco inh 50.9 (no result: RAD54 inh)
COc1cc(CNc2ccc(O)cc2)cc(Br)c1OCc1ccccc1	N-glyco inh 57 (no result: RAD54 inh)
C/C(=N\Nc1ccc(C(=O)O)cc1)c1ccc(-n2ccnc2)cc1	none (no result: RAD54 inh)
C[C@H]1CN([C@@H](C)CO)C(=O)c2cc(-c3cccc(F)c3)cnc2O[C@H]1CN(C)Cc1cccnc1	none (no result: Myeloid diff 2, ABCB6 inh 2, N-glyco inh, Vif imaging)
CC1CCCN(S(=O)(=O)c2ccc(C(=O)Nc3nnc(-c4ccccc4Cl)o3)cc2)C1 (stereo unspecified)	Myeloid diff 2 active
COc1ccc(NC(=O)Nc2ccc3c(c2)C(=O)N([C@@H](C)CO)C[C@H](C)[C@H](CN(C)Cc2ccncc2)OCCCC[C@@H](C)O3)cc1	none (no result: Myeloid diff 2, ABCB6 inh 2, N-glyco inh, Vif imaging)
Cn1cnc([N+](=O)[O-])c1Oc1ccc2ccccc2c1	N-glyco inh 46.8 (no result: RAD54 inh)
N#C/C(=C/c1ccc(N2CCCCC2)o1)C(=O)Nc1ccc2ccccc2c1	none (no result: RAD54 inh)
Cc1cccc(NC(=O)CSc2nc3ccccc3nc2N2CC(C)OC(C)C2)c1 (stereo unspecified)	none
CCCNC(=O)Nc1ccc2c(c1)OC[C@H](C)N(C(=O)C1CC1)C[C@@H](C)[C@@H](OC)CN(C)C2=O	none (no result: Myeloid diff 2, ABCB6 inh 2, N-glyco inh, Vif imaging)
CCOCC(=O)NC1CCc2cc(OC(=O)COCC)c(OC)c(OC)c2-c2ccc(SC)c(=O)cc21 (stereo unspecified)	Myeloid diff 2 inconclusive, Vif imaging 95.3 (no result: RAD54 inh)
Cc1ccc(N2C(=O)CC3(CCCC3)CC2=O)cc1	none (no result: RAD54 inh)
Cc1cc(/C=C2/SC(=S)N(c3cccc(C(F)(F)F)c3)C2=O)c(C)n1-c1cccnc1	Myeloid diff 2 active
COc1cc2c(cc1OC)C1=C(C#N)CC/C(=N\S(=O)(=O)c3cccc(Cl)c3)N1CC2	ABCB6 inh 2 73
CC(=O)Nc1ccc(C(=O)NNC(=O)CCc2ccccc2)cc1	none
CCCCC(=O)NCc1ccc2c(c1)cc(C)n2C	Vif imaging 68
CC(OC(=O)C1CC1)C(=O)Nc1cc(Cl)cc(Cl)c1 (stereo unspecified)	Myeloid diff 2 active
COc1cccc(NC(=O)N(C)C[C@H]2Oc3cc(C#CC4(O)CCCC4)ccc3S(=O)(=O)N([C@@H](C)CO)C[C@@H]2C)c1	none (no result: Myeloid diff 2, ABCB6 inh 2, N-glyco inh, Vif imaging)
Cn1c(=O)n(C)c2cc(NS(=O)(=O)c3ccccc3)ccc21	N-glyco inh 34.0 (no result: Myeloid diff 2)
FC(F)(F)c1ccc(NC(=S)NC2CCCCC2)cc1	Myeloid diff 2 active
O=c1c(-c2nc3ccccc3s2)cccn1Cc1ccccc1	Myeloid diff 2 active
CN(C)C(=O)C[C@@H]1CC[C@@H]2[C@H](COC[C@H](O)CN2CC2CCCCC2)O1	none (no result: Myeloid diff 2, ABCB6 inh 2, N-glyco inh, Vif imaging)
CCCCOc1ncnc2c1[nH]c1ccc(OCC)cc12	none
CCN(CC)c1ccc(/C=C2\C(=N)N3N=C(CC(=O)N4CCOCC4)SC3=NC2=O)cc1	Myeloid diff 2 active (no result: Vif imaging)
O=C(c1ccccc1F)N1CC[C@@H]2[C@H]1c1cc(C#Cc3ccccc3F)ccc1N[C@@H]2CO	none (no result: Myeloid diff 2, ABCB6 inh 2, N-glyco inh, Vif imaging)
C[C@H]1CN([C@@H](C)CO)C(=O)c2cc(C#Cc3cccnc3)cnc2O[C@@H]1CN(C)Cc1ccncc1	none (no result: Myeloid diff 2, ABCB6 inh 2, N-glyco inh, Vif imaging)
COc1cc(C(=O)NCC2(c3ccccc3)CCCC2)cc(OC)c1OC	none
COc1cccc(Nc2ncnc3sccc23)c1	Myeloid diff 2 active
CCCN(CCC)c1ccc(CC(=O)NC(C)Cc2ccccc2)cc1 (stereo unspecified)	none (no result: RAD54 inh)
CCOc1ccccc1C(=O)N(Cc1ccccc1)Cc1cc2cc3c(cc2[nH]c1=O)OCCO3	Myeloid diff 2 active
Cc1ccc(-c2nc3ncccc3o2)cc1NC(=O)c1ccc([N+](=O)[O-])o1	Myeloid diff 2 inconclusive, N-glyco inh 35.8
CNC(=O)C[C@@H]1CC[C@H]2[C@@H](COc3ccc(NC(=O)c4ccc(C(F)(F)F)cc4)cc3C(=O)N2C)O1	none (no result: Myeloid diff 2, ABCB6 inh 2, N-glyco inh, Vif imaging)
COCCn1c(C)cc(C(=O)COC(=O)C23CC4CC(CC(O)(C4)C2)C3)c1C	ABCB6 inh 2 2.0
O=C(C[C@@H]1C=C[C@@H](NC(=O)c2cccnc2)[C@H](CO)O1)NCc1ccc(Cl)c(Cl)c1	none (no result: Myeloid diff 2, ABCB6 inh 2, N-glyco inh, Vif imaging)
CCOC(=O)CCS(=O)(=O)c1nc(-c2ccccc2)cc(C(F)(F)F)n1	ABCB6 inh 2 72 (no result: Myeloid diff 2)
C=CCN(CC=C)C(=O)C1c2ccccc2Oc2ccccc21	none
COc1cccc(-c2csc(N3CCN(C(=O)Nc4ccccc4OC)CC3)n2)c1	Vif imaging 122.3 (no result: RAD54 inh)
O=C(COC(=O)c1cccnc1Cl)NCc1ccc2c(c1)OCO2	none (no result: RAD54 inh)
COc1ccccc1NS(=O)(=O)c1ccc(C(=O)N2CCCC(C(F)(F)F)C2)cc1 (stereo unspecified)	none
C/C=C/c1cnc2c(c1)C(=O)N([C@@H](C)CO)C[C@@H](C)[C@H](CN(C)C(=O)Cc1ccccc1)O2	none (no result: Myeloid diff 2, ABCB6 inh 2, N-glyco inh, Vif imaging)
CC(C)c1c(C(=O)Nc2ccccc2)c(-c2ccccc2)c(-c2ccc(F)cc2)n1CC[C@@H](O)C[C@@H](O)CC(=O)O	N-glyco inh 80
CCOc1ccc(NC(=O)/C(C#N)=C\c2ccc(N3CCCC3)c(C)c2)cc1	Vif imaging 54 (no result: RAD54 inh)
COC(=O)\C(C(C)=O)=C(/C=C/C=C/N(C)C)N(C)C	Vif imaging 61.6
CC(=O)Nc1cccc(-c2ccnc3c2CC(C(=O)Nc2cccc(NS(C)(=O)=O)c2)O3)c1 (stereo unspecified)	none
COc1ccc(C2=NN(C(=O)COC(=O)c3ccc(NC(=O)CC#N)cc3)C(c3ccco3)C2)cc1 (stereo unspecified)	Myeloid diff 2 active
O=C(CC(Nc1ccccc1)C(=O)O)c1ccccc1 (stereo unspecified)	none
Cc1ccc(-n2nc3c(=O)n(CC(=O)NCCc4cccs4)nc(C)c3c2C)cc1	none
